High-throughput results as filed in PubChem.
Only some compounds are listed: those with a hit (about 3.2% of all), similar ones and a draw of the others.
MEKK3 PB1 HTS = modulators of MEKK3-MEK5 PB1 binding, primary screen, biochemical, wildtype MEKK3, multiplex bead flow cytometry, Alexa488-MEK5 | Mitogen-activated protein kinase kinase kinase 3 (Homo sapiens), Q99759 | bead-based flow cytometry, Alexa488-MEK5 binding to MEKK3; actives lie on both sides; 0 = blocked by unlabeled MEK5, 100 = vehicle | binding response (% of control), % at 10 µM | 290,000 tested, 1.4% active | AID 1529, 2009;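 active = binding response more than 3 SD above or below the average of its plate-row segment, actives on both sides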;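 also: Alexa488 bead fluorescence after subtracting the streptavidin-only scavenger bead signal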
Target sequence (Q99759 whole entry, looked up): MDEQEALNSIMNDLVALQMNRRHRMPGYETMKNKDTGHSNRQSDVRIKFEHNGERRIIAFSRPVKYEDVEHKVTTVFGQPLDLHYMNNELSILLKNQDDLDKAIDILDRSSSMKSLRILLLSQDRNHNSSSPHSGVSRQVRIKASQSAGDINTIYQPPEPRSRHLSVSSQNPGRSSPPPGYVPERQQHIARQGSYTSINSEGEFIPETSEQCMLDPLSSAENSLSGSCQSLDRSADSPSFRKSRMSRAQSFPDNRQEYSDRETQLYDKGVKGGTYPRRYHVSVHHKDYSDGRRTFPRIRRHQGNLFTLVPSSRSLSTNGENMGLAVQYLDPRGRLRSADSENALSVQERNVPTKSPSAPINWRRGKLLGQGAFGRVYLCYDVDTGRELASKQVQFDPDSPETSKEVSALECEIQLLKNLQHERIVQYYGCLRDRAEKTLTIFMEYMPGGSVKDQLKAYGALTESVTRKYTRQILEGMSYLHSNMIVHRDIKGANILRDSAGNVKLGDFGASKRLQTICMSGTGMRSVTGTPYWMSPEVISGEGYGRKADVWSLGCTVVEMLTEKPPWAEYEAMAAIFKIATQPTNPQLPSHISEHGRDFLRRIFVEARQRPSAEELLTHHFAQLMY
SKN-1 inh = suppressors of acrylamide-induced Pgst-4::GFP reporter in worms, primary screen, SKN-1 inhibitor project, whole organism, uHTS, GFP/RFP fluorescence ratio, strain VP596 | C. elegans VP596 Pgst-4::GFP/RFP ratio, 24 h | inhibition, % at 21.8 µM | 360,000 tested, 0.49% active;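 active = interference check ratio from 0.5 to 1.5 plus GFP to RFP signal ratio inhibition reaching or exceeding a fixed threshold, cut at about 30% in these data, passing the limit was not always enough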
CendR NRP1 mod = modulators of CendR peptide binding to NRP-1, primary screen, biochemical, fluorescence polarization, uHTS | FAM-RPARPAR peptide binding to NRP-1 | AID 602438, 2012 | 360,000 tested, 0.85% active | inhibition, % at 25 µM;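 active = inhibition or corrected inhibition above about 18%, plus a signal ratio from 0.5 to 1.5, limit read from the data, passing the limit was not always enough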
MEKK2wt PB1 HTS = modulators of MEK5 binding to wildtype MEKK2, primary screen, biochemical, multiplex bead flow cytometry, Alexa488-MEK5; 290,000 tested, 1.1% active; binding response (% of control), % at 10 µM; Alexa488-MEK5 binding to MEKK2 WT; actives lie on both sides; Mitogen-activated protein kinase kinase kinase 2 (Homo sapiens), Q9Y2U5; in the data active = binding response below about 67% or above about 130%
MEKK2mut PB1 HTS = MEK5 binding signal on mutant MEKK2 PB1, primary screen, biochemical, multiplex bead flow cytometry, Alexa488-MEK5 | 290,000 tested, 0.35% active | AID 1530, 2009 | Alexa488-MEK5 binding to MEKK2 mutant | percent response, % at 10 µM; in the data active = percent response above about 24%, passing the limit was not always enough
MEKK2wt confirm = modulators of MEK5 binding to wildtype MEKK2, confirmation, biochemical, single concentration, multiplex bead flow cytometry | shares compounds with MEKK3 PB1 HTS | Alexa488-MEK5 binding to MEKK2 WT; actives lie on both sides | binding response (% of control), % at 10 µM | 5,900 tested, 2.4% active; in the data active = binding response below about 16% or above about 210%; inactive = in between
MEKK2mut-MEK5 = mutant MEKK2 PB1-MEK5 binding signal retest – biochemical, single concentration, multiplex bead flow cytometry, confirmation; percent response, % at 10 µM; 5,900 tested, 2% active; shares compounds with MEKK3 PB1 HTS; Alexa488-MEK5 binding to MEKK2 mutant; AID 1893, 2009; in the data active = percent response mostly above about 71%, no sharp cut-off; inactive = mostly below about 38%;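 also: higher means compound restores mutant binding toward wildtype level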
MEKK3-MEK5 inh = MEKK3 wild-type PB1 binding to MEK5, inhibitors, confirmation, biochemical, bead multiplex flow cytometry, single concentration, wildtype | shares compounds with MEKK3 PB1 HTS | Alexa488-MEK5 binding to MEKK3; active compounds read low | 5,900 tested, 1.8% active | binding response (% of control), % at 10 µM;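 active = binding response below 72% of control, or above a set upper limit, though filed actives all read lower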;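 also: lower values mean stronger disruption of MEK5 binding to MEKK3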
Each line names hits and unclear results; the compound was inactive in the other large screens (follow-up assays come after a bar, where shown); [ ] = another dose, or the depositor's remark.

O=C(O)COCC(=O)Nc1ccc(Oc2ncnc3cc(Cl)ccc23)nc1	MEKK3 PB1 HTS 48[inhibitor] | MEKK2wt confirm inactive | MEKK2mut-MEK5 inactive | MEKK3-MEK5 inh inactive
CCCCN(C)CC(O)Cn1cc(/C=C/C(=O)c2ccc(C)cc2)c2ccccc21 (stereo not drawn)	MEKK2wt PB1 HTS 186, MEKK2mut PB1 HTS 54 | MEKK2wt confirm inactive | MEKK2mut-MEK5 inactive | MEKK3-MEK5 inh inactive
COc1ccc(CNC(=O)C2CCCN(S(=O)(=O)c3ccc4c(c3)C(C)(C)C(=O)N4C)C2)cc1 (stereo not drawn)	MEKK3 PB1 HTS 2.0[inhibitor], MEKK2wt PB1 HTS 0.0[inhibitor] | MEKK2wt confirm inactive | MEKK2mut-MEK5 inactive | MEKK3-MEK5 inh inactive
Cc1cc(C(=O)CCC(=O)Nc2cccc(F)c2)c(C)s1	none (no result: MEKK3 PB1 HTS, MEKK2wt PB1 HTS, MEKK2mut PB1 HTS)
CCN(C(=O)CSc1nnc2ccccn12)c1c(N)n(Cc2ccccc2)c(=O)[nH]c1=O	none
CCOC(=O)c1c(NC(C)=O)sc2c(O)cccc12	none
CCOC(=O)N1CCC(N(CCN(C)C)C(=S)Nc2cccc(C)c2)CC1	MEKK3 PB1 HTS 138 | MEKK2wt confirm inactive | MEKK2mut-MEK5 inactive | MEKK3-MEK5 inh inactive
O=C(O)c1cccc(-n2cccc2/C=C2/NC(=O)N(c3cccc(Cl)c3)C2=O)c1	none
COc1ccc(CNC(=S)Nc2ccc3nc(N4CCN(C)CC4)cc(C)c3c2)cc1	MEKK2wt PB1 HTS 152 | MEKK2wt confirm inactive | MEKK2mut-MEK5 inactive | MEKK3-MEK5 inh inactive
Cc1ccc(OCc2ccc(C#N)cc2)c(C(=O)c2cc(C#N)c(=O)n(C3CC3)c2)c1	MEKK2mut PB1 HTS 52 | MEKK2wt confirm inactive | MEKK2mut-MEK5 inactive | MEKK3-MEK5 inh inactive
O=C(NN=Cc1ccc(Cl)cc1Cl)C1CC1	none (no result: MEKK3 PB1 HTS, MEKK2wt PB1 HTS, MEKK2mut PB1 HTS)
O=S(=O)(c1ccccc1)n1ccc(-c2cnc(-c3ccccc3)s2)n1	MEKK3 PB1 HTS 129 | MEKK2wt confirm inactive | MEKK2mut-MEK5 inactive | MEKK3-MEK5 inh inactive
O=C(Cn1cc[n+](CC(=O)c2ccc(Cl)cc2Cl)c1)c1ccc(Cl)cc1Cl	MEKK2wt PB1 HTS 174 | MEKK2wt confirm inactive | MEKK2mut-MEK5 inactive | MEKK3-MEK5 inh inactive
COc1ccc2ccccc2c1CNC(C)c1ccccc1 (stereo not drawn)	none
OC(c1ccccc1)(c1ccccc1)c1nccc2ccccc12	none (no result: MEKK3 PB1 HTS, MEKK2wt PB1 HTS, MEKK2mut PB1 HTS)
COc1ccc(-c2nsc3c(N4CCN(S(=O)(=O)c5ccccc5F)CC4)ncnc23)cc1	MEKK3 PB1 HTS 71[inhibitor] | MEKK2wt confirm inactive | MEKK2mut-MEK5 inactive | MEKK3-MEK5 inh inactive
CCC(=O)N1CC2(C)CN(C(=O)CC)CC(C)(C1)C2	MEKK3 PB1 HTS 129 | MEKK2wt confirm inactive | MEKK2mut-MEK5 inactive | MEKK3-MEK5 inh inactive
O=C(CCCCCN1C(=O)c2cccc3cccc(c23)C1=O)NCc1cccnc1	MEKK3 PB1 HTS 49[inhibitor] | MEKK2wt confirm inactive | MEKK2mut-MEK5 inactive | MEKK3-MEK5 inh inactive
O=C1O[C@@H](c2ccccc2)C[C@@H](O)[C@H](O)CCCc2ccccc21	none (no result: MEKK3 PB1 HTS, MEKK2wt PB1 HTS, MEKK2mut PB1 HTS)
CCOc1ccccc1NC(=O)Cn1c(C)cc(COC)c(C#N)c1=O	none
Cc1cccc2cc(CN(Cc3ccccc3)C(=O)N(C)C)c(=O)[nH]c12	MEKK3 PB1 HTS 127 | MEKK2wt confirm inactive | MEKK2mut-MEK5 inactive | MEKK3-MEK5 inh inactive
Cc1c(C(=O)NCCC#N)sc(=O)n1Cc1ccccc1F	none (no result: MEKK3 PB1 HTS, MEKK2wt PB1 HTS, MEKK2mut PB1 HTS)
COc1ccccc1OCCNC(=O)c1ccccc1C	none
CN1CCN(S(=O)(=O)c2ccc(NC(=O)c3ccc(F)cc3)cc2)CC1	none
CCCCn1c(SCc2nc3ccccc3s2)nc2ccccc2c1=O	none
COc1cc(OC)cc(C(=O)N2CCC(C(=O)Nc3ccc4c(c3)OCCO4)CC2)c1	MEKK3 PB1 HTS 146 | MEKK2wt confirm inactive | MEKK2mut-MEK5 inactive | MEKK3-MEK5 inh inactive
CC(=O)c1ccc(NC(=O)CN2C(=O)NC3(CCc4ccccc43)C2=O)cc1 (stereo not drawn)	none (no result: MEKK3 PB1 HTS, MEKK2wt PB1 HTS, MEKK2mut PB1 HTS)
CCOC(=O)N1CCN(C(=O)CSCC(=O)Nc2nc(-c3ccc(-c4ccccc4)cc3)cs2)CC1	none
Cc1cccc(Nc2nnc(-c3ccc(N4CCOCC4)c([N+](=O)[O-])c3)c3ccccc23)c1	MEKK3 PB1 HTS 131 | MEKK2wt confirm inactive | MEKK2mut-MEK5 inactive | MEKK3-MEK5 inh inactive
O=C(CCCCCN1C(=O)c2ccccc2C1=O)Nc1ccc(F)cc1	MEKK3 PB1 HTS 131 | MEKK2wt confirm inactive | MEKK2mut-MEK5 inactive | MEKK3-MEK5 inh inactive
CCN(CC)Cc1cc(Nc2c3ccccc3nc3c4ccccc4n(C)c23)cc(CN(CC)CC)c1O	none (no result: MEKK3 PB1 HTS, MEKK2wt PB1 HTS, MEKK2mut PB1 HTS)
COc1ccc(NC(=O)c2ccccc2[N+](=O)[O-])cc1	none
CC(C)N(c1ccccc1)c1ccc(NC(=O)COC(=O)CCN2C(=O)c3cccc([N+](=O)[O-])c3C2=O)cc1	MEKK3 PB1 HTS 48.0[inhibitor] | MEKK2wt confirm inactive | MEKK2mut-MEK5 inactive | MEKK3-MEK5 inh inactive
CCOC(=O)N1CCC(N(CCN(C)C)C(=S)Nc2ccccc2C)CC1	MEKK3 PB1 HTS 130 | MEKK2wt confirm inactive | MEKK2mut-MEK5 inactive | MEKK3-MEK5 inh inactive
O=[N+]([O-])c1cccc(N/N=C/c2cc([N+](=O)[O-])ccc2O)c1	MEKK3 PB1 HTS 139 | MEKK2wt confirm inactive | MEKK2mut-MEK5 inactive | MEKK3-MEK5 inh inactive
Cc1oc2c(CN3CCOCC3)c(O)ccc2c(=O)c1-c1ccc(Cl)cc1	MEKK3 PB1 HTS 38.0[inhibitor], MEKK2wt PB1 HTS 44.0[inhibitor] | MEKK2wt confirm inactive | MEKK2mut-MEK5 inactive | MEKK3-MEK5 inh inactive
C/C(=C\c1ccc(F)cc1)C(=O)c1c(C)cc(C)[nH]c1=O	none
C/C(=N\NC(=O)c1cc(O)cc(O)c1)c1ccc(NC(=O)Cc2ccccc2)cc1	MEKK3 PB1 HTS 71[inhibitor], MEKK2wt PB1 HTS 68[inhibitor] | MEKK2wt confirm inactive | MEKK2mut-MEK5 inactive | MEKK3-MEK5 inh 70
CCOc1ccc(C(c2c(C)[nH][nH]c2=O)c2c(C)[nH][nH]c2=O)cc1OC	none
CCN(CC)CCNC(=S)NC(=O)c1cn(-c2ccccc2)nc1-c1ccc(OC)cc1	MEKK2wt PB1 HTS 148 | MEKK2wt confirm inactive | MEKK2mut-MEK5 inactive | MEKK3-MEK5 inh inactive
CO[C@H]1CC[C@@]2(C)[C@@H](CC[C@@H]3[C@@H]2CC[C@@]2(C)[C@H]3C[C@H](C(=O)N[C@@H](CCCN=C(N)N)C(=O)NCC(=O)N[C@@H](CC(=O)O)C(N)=O)O[C@]23CCCO3)C1	none (no result: MEKK3 PB1 HTS, MEKK2wt PB1 HTS, MEKK2mut PB1 HTS)
O=[N+]([O-])c1cc(Cl)ccc1N1CCN(c2cccc(C(F)(F)F)c2)CC1	MEKK2wt PB1 HTS 138.0 | MEKK2wt confirm inactive | MEKK2mut-MEK5 inactive | MEKK3-MEK5 inh inactive
